Data from PubChem BioAssay AID651804 (National Center for Advancing Translational Sciences (NCATS), 2012).
Hit rate of the full screen: of about 1,200 compounds, about 20 (2%) were called active. Inconclusive results (about 23%) are left out. Calls come from the whole dose curve; as a rule, active = well fitted inhibition curve with a large enough effect; inconclusive = small, poorly fitted or top-dose-only effect; inactive = no such curve, though single readings can be large or run the other way. The entries come from a sample that favours actives as a whole. Entries that show only a call come without a potency.

target: Transcriptional regulator ERG (Homo sapiens) (UniProt P11308); test: qHTS for Small Molecule Inhibitors of the ERG Ets/DNA interaction: HTRF assay against cherry picks; conditions: His-ERG Ets domain with biotin-DNA; series mostly up to 154 µM
Sequence (P11308 whole entry, looked up, the tested form may be a part): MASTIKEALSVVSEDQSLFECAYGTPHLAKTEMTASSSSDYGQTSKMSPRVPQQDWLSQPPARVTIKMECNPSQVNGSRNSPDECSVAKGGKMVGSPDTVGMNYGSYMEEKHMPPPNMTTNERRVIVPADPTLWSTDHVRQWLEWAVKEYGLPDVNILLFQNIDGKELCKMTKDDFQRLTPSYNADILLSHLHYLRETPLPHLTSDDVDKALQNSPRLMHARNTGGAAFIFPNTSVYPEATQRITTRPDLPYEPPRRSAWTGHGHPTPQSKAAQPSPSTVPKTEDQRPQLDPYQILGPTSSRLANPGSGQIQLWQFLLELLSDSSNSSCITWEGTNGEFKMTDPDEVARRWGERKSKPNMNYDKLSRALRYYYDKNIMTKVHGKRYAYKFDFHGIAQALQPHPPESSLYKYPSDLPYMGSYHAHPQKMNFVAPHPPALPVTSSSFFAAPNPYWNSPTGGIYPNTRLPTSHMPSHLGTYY
Source text: The Ets family of proteins is a family of ~30 conserved transcription factors defined by the presence of an ~85 amino acid domain referred to as the Ets domain, which mediates sequence-specific DNA binding to a core DNA element GGAA/T.The Ets family member ERG has been linked to several neoplasms. […] More extensive studies of the effects of over-expression of ERG in prostate cells have recently been carried out and have shown that over-expression of ERG results in increased invasion. […] We will carry out a high throughout screen to identify inhibitors of the interaction between ERG and DNA using a fluorescence polarization (FP) assay with a His-tagged ERG Ets domain and fluorescently-labeled DNA probes to develop small molecule inhibitors of this interaction as probes to test this hypothesis and lay the groundwork for the development of targeted therapies against ERG. This is the counterscreen against the cherry picks. NIH Molecular Libraries Probe Production Network [MLPCN] NIH Chemical Genomics Center [NCGC] Grant: NS066464 PI Name: John Bushweller, University of Virgina
2 ul of protein solution (200 nM ERG domain in 300mM KCl, 50mM Tris-HCl, 1mM EDTA, 1mM DTT, pH 7.5); 20 nl Control plate and compound library plate; 2 ul of 200 nM biotin-DNA; incubate for 10 min at RT; 1 ul of anti-His antibody conjugated to the long-life fluorescent cryptate donner […] (5ng/ul) and streptavidin conjugated to the acceptor compound […] (0.2 ng/ul) mix; incubate 10 min and measure FRET (Excitation = 320 nm, Emission = 615, 665 nm).
Potency is the fitted concentration of half-maximal effect.

| SMILES | Potency |
| --- | --- |
| CC(=O)Nc1ccc2c(c1)NC(=O)CC2 | inactive |
| CCCCn1c(N)c(N(CCOC)C(=O)c2ccc(S(=O)(=O)N3CCCCC3)cc2)c(=O)[nH]c1=O | inactive |
| COc1cc(CO)ccc1OCC(=O)Nc1cccc2ccccc12 | inactive |
| COc1ccc(OCCCC(=O)Nc2cccc(C(C)=O)c2)cc1 | inactive |
| COC(OC)c1nc(SCC(=O)Nc2cccc(Cl)c2)ncc1C(=O)O | inactive |
| CCOC(=O)CC1C(=O)NCCN1C(=O)c1c(F)cccc1F (stereo not drawn) | inactive |
| CN(C)c1nc2n(c(=S)n1)CCS2 | inactive |
| O=C1c2ccc3c4c(ccc(c24)C(=O)N1CCCCO)C(=O)N(CCCCO)C3=O | 20 µM (active) |
| O=C(COc1ccccc1)Nc1ccc2c(c1)Cc1cc(NC(=O)COc3ccccc3)ccc1-2 | inactive |
| CCC1COC(c2cccn2Cc2ccc(Cl)cc2)=N1 (stereo not drawn) | inactive |
| CC(=O)c1cccc(NC(=O)C(C)OC(=O)CCc2nc3ccccc3c(=O)[nH]2)c1 (stereo not drawn) | inactive |
| CCCn1c(=O)c(C(=O)NNS(=O)(=O)c2ccc(C)cc2)c(O)c2ccccc21 | inactive |
| CC(=O)NC(CC(=O)Nc1nc(-c2ccccc2)c(C(C)=O)s1)c1ccccc1 (stereo not drawn) | inactive |
| O=C(OCC(=O)c1ccc(Cl)s1)c1cncc(Br)c1 | inactive |
| CN(C)c1ccc2c(c1)C(=NO)c1ccccc1-2 | 70.8 µM (active) |
| CN(C)CCCNc1c2ccccc2nc2ccccc12 | inactive |
| CSc1nc2c(c(=O)[nH]1)C(c1cccc(Br)c1)CC(=O)N2 (stereo not drawn) | inactive |
| CC(=O)Nc1ccc(S(=O)(=O)N2CCCC(C(=O)N3CCN(c4ccccc4)CC3)C2)cc1 (stereo not drawn) | inactive |
| Cc1cccc(C(=O)N[C@H](C(=O)Nc2ccc(C)c(S(=O)(=O)N(C)C)c2)C(C)C)c1 | inactive |
| S=C(NCc1ccco1)N1CCN(c2ccccn2)CC1 | inactive |
| Cc1ccc(S(=O)(=O)N2CCC[C@H]2C(=O)NC2CCCCC2)cc1 | inactive |
| Cc1cccc(NC2(C(=O)O)CCCC2)c1 | inactive |
| C=CCC[C@H](Cc1ccc(F)cc1)C(=O)OC[C@@H](Cc1c[nH]c2ccccc12)NC(=O)[C@H](CC=C)CC(=O)N(CCO)Cc1ccccc1 | inactive |
| C=CCn1c2ccccc2c2nnc(SCC(=O)NC(C(=O)OC)C(C)C)nc21 (stereo not drawn) | inactive |
| Cn1ccc(C(=O)OCC(=O)Nc2ccccc2)n1 | inactive |
| CC(=O)N1CCN(c2nnc(-c3ccccc3)c3ccccc23)CC1 | inactive |

| SMILES | Potency |
| --- | --- |
| O=C(C1CC(=O)N(c2ccc(Cl)cc2)C1)N1CCCCCC1 (stereo not drawn) | inactive |
| CCNc1nc(OCC)nc(N2CCC(Cc3ccccc3)CC2)n1 | inactive |
| COC(=O)Cc1ccc(NC(=S)NC(C)(C)C)cc1 | inactive |
| CC(=O)NNc1cc(N2CCOCC2)nc(N2CCOCC2)n1 | inactive |
| CCCN(CC(=O)Nc1ccc(F)c(F)c1F)C(=O)C1CC(=O)N(Cc2ccccc2)C1 (stereo not drawn) | inactive |
| CCN(CC(=O)Nc1ccccc1C(F)(F)F)C(=O)c1ccc(N2C(=O)CCC2=O)cc1 | inactive |
| Cc1cc(F)ccc1NC(=O)c1ccc(NS(=O)(=O)c2cc(C(C)(C)C)ccc2C)cc1 | inactive |
| COc1ccc(-c2cc(N)n(S(=O)(=O)Cc3ccccc3)n2)c(OC)c1 | inactive |
| Cc1ccc2nc3c(c(N)c2c1)CCN3C | inactive |
| CCn1c(CSc2ncn[nH]2)nc2cc(C(=O)O)ccc21 | inactive |
| Cc1cccc(NC(=O)c2ccccc2NC(=O)c2ccco2)c1 | inactive |
| O=C1[C@H]2[C@@H](c3ccc(F)cc3)N3C(=O)N(c4cccc(F)c4)C(=O)[C@@]3(Cc3ccccc3)[C@H]2C(=O)N1C1CCCCC1 | inactive |
| CCCCn1c(N)c(N(CC)C(=O)c2ccc(C#N)cc2)c(=O)[nH]c1=O | inactive |
| O=C(NC(c1ccccc1)C(Cl)Cl)c1ccccc1 (stereo not drawn) | inactive |
| CCOC(=O)C1CN(S(=O)(=O)c2cc(OC)ccc2OC)C1 | inactive |
| CCCC(=O)Nn1cnc2c(c1=O)C1(CCCCC1)Cc1ccccc1-2 | inactive |
| COc1ccc(CNC(=O)CN2C(=O)NC3(CCCCCC3)C2=O)cc1OC | inactive |
| Cc1ccc(COC(=O)CCN=C2NS(=O)(=O)c3ccccc32)cc1 | inactive |
| CCOC(=O)CSc1nc2ccc(NC(=O)c3ccc(F)cc3)cc2s1 | inactive |
| CCOc1cc(CNc2cccc3[nH]c(C)nc23)ccc1OC | inactive |
| COc1cc(SC)ccc1C(=O)NC(C)C | inactive |
| Cc1nn(-c2ccc(Cl)cc2)c2[nH]c(CCl)cc(=O)c12 | inactive |
| CCN(CC(=O)N1CCCCCC1)S(=O)(=O)c1ccc(Cl)cc1 | inactive |
| Cc1cc(C)c(S(=O)(=O)N2CCN(C(=O)N3CCOCC3)CC2)c(C)c1 | inactive |
| CC(=O)C(c1ccccc1)C(c1ccccc1)C(C)[N+](=O)[O-] (stereo not drawn) | inactive |
| O=C(OCC(=O)c1c[nH]c2ccccc12)c1ccc([N+](=O)[O-])s1 | 35.5 µM (active) |

| SMILES | Potency |
| --- | --- |
| OC(CN1CCCCC1)Cn1c2ccccc2c2cc(Br)ccc21 (stereo not drawn) | inactive |
| COc1ccc(C(=O)NCc2ccc(OCCN(C)C)cc2)cc1OC | inactive |
| Cc1ccc(N(CCCCN2C(=O)c3ccccc3C2=O)C(=O)c2ccc(Cl)s2)cc1 | inactive |
| Cc1cc(C)cc(-n2ccnc2SCC(=O)Nc2ccc(C)c(Cl)c2)c1 | inactive |
| CC(=O)OCC(=O)C1=CCC2C3CCC4=CC(=O)C=CC4(C)C3(F)C(OC(C)=O)CC12C (stereo not drawn) | inactive |
| CCCN(C(=O)c1nn(-c2ccc(C)cc2)c(=O)c2c1c1ccccc1n2C)c1ccccc1C | inactive |
| COc1ccc(OC)c2c1C(=O)c1ccccc1C2=O | 35.5 µM (active) |
| CC(=O)Nc1sc2c(c1-c1nc3ccccc3s1)CCN(C(C)C)C2 | 3.55 µM (active) |
| Cc1occc1C(=O)NCCc1ccc(Cl)cc1 | inactive |
| CCc1cc(C(=O)OC)c(NC(=O)CN2CCN(C(=O)C3CCCO3)CC2)s1 (stereo not drawn) | inactive |
| CCc1cccc(C)c1NC(=O)CSc1nc(C)c(C)o1 | inactive |
| Cc1cccc(C(=O)NCCNc2nc3cc(C)c(C)cc3cc2C)c1 | inactive |
| Cc1ccc(NC(=O)c2cc3cc(OC(F)(F)F)ccc3[nH]2)cc1 | inactive |
| COc1ccc([N+](=O)[O-])c(OC)c1C(=O)NC(=O)Nc1c(F)c(F)c(F)c(F)c1F | inactive |
| Cc1ccc2c(c1)N(CC(=O)NC1CCCc3ccccc31)C(=O)CO2 (stereo not drawn) | inactive |
| CNC(=S)N/N=C/c1c(C)nn(-c2ccccc2)c1Cl | inactive |
| Cc1ccc(S(=O)(=O)NC2CCCC(C(=O)O)C2)cc1 (stereo not drawn) | inactive |
| O=C(CNC(=S)N(Cc1ccccc1)Cc1cccnc1)NC1CCCCC1 | inactive |
| COc1ccc(S(=O)(=O)NCC2CC3C=CC2C3)cc1OC (stereo not drawn) | inactive |
| COc1ccc(-n2c(=O)c3c4c(sc3n(Cc3ccc(C(C)(C)C)cc3)c2=O)CCC4)c(OC)c1 | inactive |
| COC(=O)Nc1ccc(S(=O)(=O)NNC(=O)c2c(O)c3ccccc3n(C)c2=O)cc1 | inactive |
| CCCN1C[C@H](CSC)C[C@@H]2c3cccc4[nH]cc(c34)C[C@H]21 | 14.1 µM (active) |
| COc1cc(OC)cc(C(=O)NCC(=O)OCc2csc(-c3ccccc3)n2)c1 | inactive |
| CC1(C)CC(=O)C(C(O)c2ccccc2)C(C)(C)N1 (stereo not drawn) | inactive |
| COc1ccc(OC)c(NC(=O)Cn2cnc3sc(C)c(S(=O)(=O)N4CCN(c5ccccc5OC)CC4)c3c2=O)c1 | inactive |
| COc1ccc(N(CCC(=O)Nc2ccccc2F)S(=O)(=O)c2ccc(C)cc2C)cc1 | inactive |

| SMILES | Potency |
| --- | --- |
| CCOc1ccccc1N1CCN(C(=O)c2cc(S(=O)(=O)N(C)C)ccc2N2CCCC2)CC1 | inactive |
| COc1cc(NCCCC(C)N)c2ncccc2c1 (stereo not drawn) | 44.7 µM (active) |
| CC1(C)CC(=O)/C(=C\c2cccc([N+](=O)[O-])c2)C(C)(C)N1 | inactive |
| Cc1cccc(/C=N/NC(=O)NC23CC4CC(CC(C4)C2)C3)n1 | inactive |
| O=C(CCN=C1NS(=O)(=O)c2ccccc21)OCc1ccccc1 | inactive |
| Cc1noc(C)c1S(=O)(=O)N(CC(=O)NCc1ccc(F)cc1)c1ccc(C(C)C)cc1 | inactive |
| CN(CCO)C1=NS(=O)(=O)c2cc([N+](=O)[O-])ccc21 | 28.2 µM (active) |
| O=C(COC(=O)c1cccc(-n2cnnn2)c1)c1ccccc1 | inactive |
| CC(=O)Nc1ccc(S(=O)(=O)Nc2nc3ccccc3nc2Nc2ccc(O)c(C(=O)O)c2)cc1 | inactive |
| CCOc1ccccc1NC(=O)COc1ccc2ccc(=O)oc2c1 | inactive |
| COc1ccc(C(=O)N[C@H](C(=O)N2CCN(c3ccccc3F)CC2)C(C)C)cc1 | inactive |
| CCn1nc(C)cc1C(=O)N1CCCC(N2CCN(Cc3ccc4c(c3)OCO4)CC2)C1 (stereo not drawn) | inactive |
| O=C(CCc1c[nH]c2ccccc12)NCc1ccco1 | inactive |
| O=C(Nc1ccc(-c2nc3ccccc3[nH]2)cc1)c1c(F)c(F)c(F)c(F)c1F | inactive |
| Cc1nonc1C1CCCN1C(=O)c1cc(COc2ccc(F)cc2Cl)on1 (stereo not drawn) | inactive |
| O=C(C1CCN(CCc2ccccc2)CC1)N1CCOCC1 | inactive |
| Cc1cc(C)cc(NC(=O)CCOc2ccccc2)c1 | inactive |
| Nc1c2ccccc2nc2ccccc12 | 11.2 µM (active) |
| COc1ccc(CNC(=O)COC(=O)CCOc2ccccc2)cc1 | inactive |
| COc1ccc(S(=O)(=O)NNC(=S)NCCc2ccccc2)c(OC)c1 | inactive |
| CN(C(=O)COC(=O)c1ccc(F)c(S(=O)(=O)N2CCOCC2)c1)C1CCS(=O)(=O)C1 (stereo not drawn) | inactive |
| CC(=O)c1ccc(OCc2ccc(Oc3c(Cl)cccc3[N+](=O)[O-])cc2)cc1 | inactive |
| Cc1cc(S(=O)(=O)N2CCOCC2)ccc1OCC(=O)Nc1ccc(F)c(Cl)c1 | inactive |
| C[C@H](NC(=O)[C@@H]1Cc2ccccc2CN1C(=O)OC(C)(C)C)C(=O)NC1CCCCC1 | inactive |
| CC(Oc1ccc(F)cc1)C(=O)Nc1ccc(S(=O)(=O)NC2=NCCCCC2)cc1 (stereo not drawn) | inactive |
